In PubChem BioAssay (NCI) one finds growth data, which are given here for 13 compounds.

“And” between values parts separate entries of the source, which are not always exact repeats. Equal values may be shown once. This is part of a sample that, as a whole, favours compounds with a hit. Of some 83,000 tested, about 20% had one in any assay.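 96-well plates, one dose, 48 hours. Percent growth reported; active if below 10.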 Unmarked numbers belong to inactive results. The source made the active and inactive calls.

Assay in all cases: NCI-60 one-dose screen, 48 h (100 = growth as untreated, 0 = no growth, -100 = all killed)
Common to all, as to conditions: 10 µM unless noted

Assay [1] deals with NCI-H23 lung.
The test system of assay [2] is NCI-H226 lung.
For assay [3], the system named is NCI-H322M lung.
Assay [4] deals with HOP-62 NSCLC.
The test system of assay [5] is NCI-H460 lung.
Assay [6] relates to HOP-92 NSCLC.
Assay [7] relates to NCI-H522 lung.
Assay [8] has as its system A549/ATCC NSCLC.
The test system of assay [9] is 786-0 renal.
The subject of assay [10] is COLO 205 colon.

On to `CCN1CCN(c2ccc(NC(=O)Nc3ccc4c(ccn4-c4ccnc(C(=O)NC)c4)c3)cc2C(F)(F)F)CC1`, for which the growth was 81.8% in assay [1]; 92.8% in [2]; 85.5% in assay [3]; 79.1% in [4]; 75.6% in [5]; 84.7% in [6]. Besides, the growth in assay [7] was 105%; in assay [8], 91.3%; in assay [9] it was 10.3%; in assay [10], 97.9%.
Regarding `Cc1ccc(C)c(NC2=C(Cl)C(=O)c3nc(C)ccc3C2=O)c1`, the growth was -38% (active) in [1]; 10.5% in assay [2]; 24.2% in assay [3]; 7.19% (active) in [4]; 48.9% in assay [5]; -13.8% (active) in assay [6]. Also, the growth in [7] is -35.9% (active); in [8], 31%; in assay [9] it was 4.67% (active); in assay [10], 107%.
Take `C#C[C@]1(O)CC[C@H]2[C@@H]3CC=C4c5sc(Nc6cccc(F)c6)nc5CC[C@]4(C)[C@H]3CC[C@@]21C`: the growth in assay [1] was 27.8%; in [2], 43.6%; in assay [3], 53.7%; in assay [4], 33.4%; in [5] it was 24.3%; in [6], 61.3%. Moreover, the growth in [7] is 31.7%; in assay [8], 32.6%; in [9], 2.62% (active); in assay [10], -9.5% (active).
Take `CC(Nc1c(C#N)cnc2ccc(-c3cncc(-c4n[nH]c(=O)o4)c3)cc12)c1ccccc1` (stereo not given): the growth in assay [1] was 17.4%; in [2] it was 2.2% (active); in assay [3], -4.15% (active); in assay [4], 8.5% (active); in assay [5] it was 11.1%; in assay [6], -20.9% (active). Further, the growth in [7] is -20% (active); in [8], 17.7%; in assay [9], 9.83% (active); in assay [10] it was -6.04% (active).
Take `CCn1c2ccc(/C=N/N(C)S(=O)(=O)CCN(C)C)cc2c2cc(/C=N/N(C)S(=O)(=O)CCN(C)C)ccc21`: the growth in assay [1] is 43.4%; in assay [2] it was 40.8%; in assay [3], 80.8%; in [4], 101%; in assay [5], 73.5%; in assay [6] it was 42.4%. In addition, the growth in [7] is 36%; in assay [8] it was 84.5%; in [9], 50.3%; in [10], 92.8%.
On to `C#CCn1cc(/C=N/Nc2nc(-c3ccc(Br)cc3)cs2)c2ccccc21`, for which the growth in [1] was 86.7%; in [2] it was 94.7%; in assay [3], 93.6%; in [4], 97.5%; in [5], 97.3%; in assay [6], 88.9%. Besides, the growth in [7] was 88.9%; in assay [8], 97%; in assay [9], 105%; in assay [10] it was 115%.
For `Cc1cccc(N2CCN(C3=C(Cl)C(=O)c4ncccc4C3=O)CC2)c1`, the growth in assay [1] is 55.3%; in assay [2], 90.3%; in assay [3] it was 93.8%; in assay [4], 83.3%; in [5], 58.4%; in assay [6] it was 144%. In addition, the growth in assay [7] was 26.7%; in [8], 93.8%; in [9], 104%; in assay [10], 90.4%.
As to `O=C1[C@@H]2Cc3c([nH]c4ccccc34)[C@@H](c3ccc(Cl)cc3)N2C(=O)CN1C1CCN(Cc2ccccc2)CC1`, the growth in [1] was 72.4%; in assay [2], 72.5%; in assay [3], 87.2%; in [4] it was 61%; in assay [5], 20%; in assay [6] it was 11.3%. Besides, the growth was 20.7% in [7], 38.6% in assay [8], 67% in [9] and 46.4% in assay [10].
Turning to `COc1cc(-c2nc(-c3ccccc3)[nH]c2-c2ccnc(NCCCNS(=O)(=O)c3ccc(C(F)(F)F)cc3)n2)ccc1Cl`, the growth in assay [1] is 30.8% and 57%; in [2] it was 36.2% and 51.7%; in assay [3] it was 82.2% and 76.4%; in assay [4], 88.3% and 55.4%; in [5], 14.3% and 26.7%; in [6], 41.3% and 49.4%. Besides, the growth is 60.6% and 26.8% in assay [7]; 31% and 29.3% in assay [8]; 33.3% and 35.6% in assay [9]; 48.8% and 11.1% in assay [10].
In the case of `O=C(/C=C/c1cccc(C(F)(F)F)c1)Nc1cccc(C(F)(F)F)c1`, the growth in [1] was 33.1%; in [2] it was 64.2%; in assay [3], 79.9%; in assay [4] it was 58.4%; in assay [5], 13.9%; in assay [6], 7.77% (active). For the same compound, the growth was 33.8% in assay [7], 39% in assay [8], 76.4% in assay [9] and 38.4% in [10].
Regarding `CN(C)c1cccc2c(S(=O)(=O)Nc3cccc(-c4csc(NC(=O)CCCCCN5CCN(CCO)CC5)n4)c3)cccc12`, the growth in assay [1] was 81.3%; in assay [2], 91.2%; in assay [3], 88.2%; in assay [4], 84.9%; in assay [5], 82.6%; in [6], 37.5%. The growth in assay [7] is 84.4%; in assay [8], 74.9%; in assay [9] it was 77.5%; in [10], 81.1%.
Consider `C=C(C)[C@@H]1CC[C@]2(C(=O)NC3CCCCC3)CC[C@]3(C)[C@H](CC[C@@H]4[C@@]5(C)CC[C@H](N)C(C)(C)[C@@H]5CC[C@]43C)[C@@H]12`, for which the growth was 106% in assay [1]; 94.2% in [2]; 108% in assay [3]; 104% in [4]; 98.7% in assay [5]; 73.1% in assay [6]. Moreover, the growth in [7] was 93.2%; in assay [8] it was 91.9%; in [9] it was 84.6%; in [10], 52.9%.
In the case of `CCCCc1nc2c(N)nc3ccccc3c2n1Cc1cccc(CN)c1`, the growth in assay [1] is 72.6%; in [2] it was 87.1%; in [3], 81.2%; in [4], 57.3%; in assay [5], 19.7%; in assay [6] it was -0.82% (active). For the same compound, the growth in assay [7] was 72.7%; in [8], 69.5%; in [9] it was 66.7%; in assay [10], 44%.
